Assay results published in PubChem BioAssay (NCI).
This is part of a sample that, as a whole, favours compounds with a hit. Of some 83,000 tested, about 20% had one in any assay.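 The test compound was applied at a single concentration to cells in 96-well plates for 48 hours, and percent growth was recorded.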 The source made the active and inactive calls. The calls were made as follows: active = growth percent below 10; inactive = the rest.

Legend:
Assay in all cases: NCI-60 one-dose screen, 48 h (100 = growth as untreated, 0 = no growth, -100 = all killed)
Conditions in all cases: 10 µM unless noted
[1] = tested on: NCI-H23 lung
[2] = tested on: NCI-H226 lung
[3] = tested on: NCI-H322M lung
[4] = tested on: HOP-62 NSCLC
[5] = tested on: NCI-H460 lung
[6] = tested on: NCI-H522 lung
[7] = tested on: A549/ATCC NSCLC
[8] = tested on: 786-0 renal
[9] = tested on: COLO 205 colon
[10] = tested on: DU-145 prostate
[11] = tested on: K-562 leukemia
[12] = tested on: MALME-3M melanoma
[13] = tested on: MDA-MB-231 breast
[14] = tested on: RXF 393 renal
[15] = tested on: SF-268 CNS
[16] = tested on: SF-295 CNS
[17] = tested on: SF-539 CNS
[18] = tested on: UACC-257 melanoma
[19] = tested on: M14 melanoma

Measured: growth

CC(C)(CCc1ccccn1)C(=O)CCCc1ccccn1
inactive: [1] 106% | [2] 104% | [3] 116% | [4] 105% | [5] 106% | [6] 108% | [7] 99% | [8] 99.9% | [9] 96.4% | [10] 109% | [11] 95% | [12] 70.4% | [13] 96.2% | [14] 117% | [15] 105% | [16] 120% | [17] 114% | [18] 109% | [19] 98.7%

Cc1cc(O)c2cc3c(O)c(O)ccc3cc2c1
inactive: [1] 101% | [2] 115% | [3] 119% | [4] 120% | [5] 125% | [6] 88.6% | [7] 117% | [8] 91.5% | [9] 123% | [10] 105% | [11] 90.8% | [12] 109% | [13] 95.2% | [14] 107% | [15] 135% | [16] 109% | [17] 100% | [18] 132% | [19] 128%

Clc1ccccc1CNc1c2ccccc2nc2ccccc12
active: [5] 8.83% | [9] 0.525% | [11] 5.33% | [17] 6.15%
inactive: [1] 21.6% | [2] 38.9% | [3] 27% | [4] 40.9% | [6] 28.5% | [7] 19.2% | [8] 24.5% | [10] 31.8% | [12] 19% | [13] 29% | [14] 15% | [15] 46.6% | [16] 21.7% | [18] 44.3% | [19] 18.1%

CN(C)c1ccc(C2(Cl)c3ccccc3N(C)c3ccccc32)cc1
inactive: [1] 44.2% | [2] 69.1% | [3] 75.9% | [4] 29.9% | [5] 36.9% | [6] 19% | [7] 60% | [8] 62.1% | [9] 43.1% | [10] 50.5% | [11] 51% | [12] 48.5% | [13] 69.1% | [14] 74% | [15] 18.2% | [16] 66.3% | [17] 86.9% | [18] 54.4% | [19] 53.4%

Cc1c(C(=O)Nc2ccccc2F)sc2c(=O)[nH]cnc12
inactive: [1] 94% | [2] 102% | [3] 94.1% | [4] 96.1% | [5] 51.6% | [6] 66.6% | [7] 88.3% | [8] 98.4% | [9] 97.8% | [10] 112% | [11] 47.4% | [12] 88.3% | [13] 86.2% | [14] 107% | [15] 106% | [16] 85.4% | [17] 109% | [18] 88.7% | [19] 75.1%

O=C(Nc1ccc([N+](=O)[O-])cc1)c1cc2ccccc2cc1O
inactive: [4] 13% | [9] 67.8% | [10] 103% | [15] 92.5%
active: [1] -35.7% | [2] 1.68% | [3] 3.46% | [5] -33% | [6] -31.5% | [7] -6.53% | [8] -24.2% | [11] 0.836% | [12] -21.5% | [13] -35.5% | [14] -10.4% | [16] -20.6% | [17] 2.51% | [18] -33.3% | [19] -11.4%

COc1cc(CN2CCC(N3CCCC3=O)c3ccccc32)cc(OC)c1OC (configuration not stated)
inactive: [1] 63% | [2] 85.9% | [3] 87.9% | [4] 95.5% | [5] 89.4% | [6] 55.3% | [7] 80.7% | [8] 80.4% | [9] 106% | [10] 108% | [11] 46% | [12] 71.9% | [13] 90.4% | [14] 112% | [15] 91.6% | [16] 79.3% | [17] 93.7% | [18] 72.2% | [19] 92.9%

C=C1C(=O)O[C@H]2[C@H]1CC/C(COC(=O)NCc1ccc(Cn3c(=O)sn(CCCl)c3=O)cc1)=C\CC[C@@]1(C)O[C@@H]21
inactive: [1] 103% | [2] 79.8% | [3] 95.1% | [4] 75.3% | [5] 97.8% | [7] 86% | [8] 32.4% | [10] 36.9% | [13] 73.5% | [15] 85.2% | [16] 107% | [17] 83.1% | [18] 49.8% | [19] 29.5%
active: [6] -68% | [9] -48.1% | [11] -13% | [12] -28.3% | [14] 5.98%
